{"source": "PubChem BioAssay AID1159580", "about": "(chemical genetic matrix, 2015)", "assay": "chemical genetic growth profiling, strain panel (AID 1159580);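 note: tested at 20 µM; growth read once vehicle control cultures reached saturation at 30 °C; 1 = growth at the plate median or of vehicle wells; lower values mean less growth of the strain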", "details": "S. cerevisiae deletion strains, growth OD", "note": "About 2,000 (36%) of roughly 5,500 compounds were called active. Roughly 18% stayed inconclusive and do not appear here. The list shows a part of the results. Values without a mark were called inactive. Cut-off read from the data, not from the text of the source: active = normalized growth mostly below about 0.91 (no sharp cut-off); inconclusive = no clear call, values can overlap the other calls; inactive = mostly above about 0.92."}
{"compound": "O=[N+]([O-])c1ccsc1Oc1cccc(C(F)(F)F)c1", "values": [{"measurement": "normalized growth", "setting": "locus YAR019C, strain CDC15, hits give low values", "result": 0.945}, {"measurement": "normalized growth", "setting": "locus YBL105C, strain PKC1, hits give low values", "result": 0.986}, {"measurement": "normalized growth", "setting": "locus YBR135W, strain CKS1, hits give low values", "result": 0.95}, {"measurement": "normalized growth", "setting": "locus YBR136W, strain MEC1, hits give low values", "result": 0.976}, {"measurement": "normalized growth", "setting": "locus YBR160W, strain CDC28, hits give low values", "result": 1.01}, {"measurement": "normalized growth", "setting": "locus YDL017W, strain CDC7, hits give low values", "result": 0.987}, {"measurement": "normalized growth", "setting": "locus YDL028C, strain MPS1, hits give low values", "result": 0.989}, {"measurement": "normalized growth", "setting": "locus YDL101C, strain DUN1, hits give low values", "result": 0.958}, {"measurement": "normalized growth", "setting": "locus YDL108W, strain KIN28, hits give low values", "result": 0.979}, {"measurement": "normalized growth", "setting": "locus YDL132W, strain cdc53, hits give low values", "result": 0.946}, {"measurement": "normalized growth", "setting": "locus YDL214C, strain PRR2, hits give low values", "result": 0.909}, {"measurement": "normalized growth", "setting": "locus YDR052C, strain DBF4, hits give low values", "result": 0.989}, {"measurement": "normalized growth", "setting": "locus YDR054C, strain cdc34, hits give low values", "result": 0.929}, {"measurement": "normalized growth", "setting": "locus YDR226W, strain ADK1, hits give low values", "result": 0.973}, {"measurement": "normalized growth", "setting": "locus YDR477W, strain SNF1, hits give low values", "result": 0.876}, {"measurement": "normalized growth", "setting": "locus YER123W, strain YCK3, hits give low values", "result": 0.814}, {"measurement": "normalized growth", "setting": "locus YER133W, strain GLC7, hits give low values", "result": 0.831}, {"measurement": "normalized growth", "setting": "locus YFL009W, strain cdc4, hits give low values", "result": 0.925}, {"measurement": "normalized growth", "setting": "locus YFL029C, strain CAK1, hits give low values", "result": 0.94}, {"measurement": "normalized growth", "setting": "locus YFR003C, strain YPI1, hits give low values", "result": 0.984}, {"measurement": "normalized growth", "setting": "locus YFR019W, strain FAB1, hits give low values", "result": 0.927}, {"measurement": "normalized growth", "setting": "locus YFR028C, strain CDC14, hits give low values", "result": 0.955}, {"measurement": "normalized growth", "setting": "locus YGR040W, strain KSS1, hits give low values", "result": 0.857}, {"measurement": "normalized growth", "setting": "locus YGR052W, strain FMP48, hits give low values", "result": 0.88}, {"measurement": "normalized growth", "setting": "locus YGR092W, strain DBF2, hits give low values", "result": 0.769}, {"measurement": "normalized growth", "setting": "locus YHR030C, strain SLT2, hits give low values", "result": "1.26 [resistant] (active)"}, {"measurement": "normalized growth", "setting": "locus YHR079C, strain IRE1, hits give low values", "result": 0.962}, {"measurement": "normalized growth", "setting": "locus YHR082C, strain KSP1, hits give low values", "result": 0.907}, {"measurement": "normalized growth", "setting": "locus YHR205W, strain SCH9, hits give low values", "result": 0.872}, {"measurement": "normalized growth", "setting": "locus YIL147C, strain SLN1, hits give low values", "result": 0.979}, {"measurement": "normalized growth", "setting": "locus YJL095W, strain BCK1, hits give low values", "result": 0.861}, {"measurement": "normalized growth", "setting": "locus YJL128C, strain PBS2, hits give low values", "result": 0.939}, {"measurement": "normalized growth", "setting": "locus YJL157C, strain FAR1, hits give low values", "result": 0.887}, {"measurement": "normalized growth", "setting": "locus YJR016C, strain ILV3, hits give low values", "result": 0.952}, {"measurement": "normalized growth", "setting": "locus YJR066W, strain TOR1 (second series), hits give low values", "result": 0.71}, {"measurement": "normalized growth", "setting": "locus YJR066W, strain TOR1, hits give low values", "result": 0.926}, {"measurement": "normalized growth", "setting": "locus YKL048C, strain ELM1, hits give low values", "result": 0.912}, {"measurement": "normalized growth", "setting": "locus YKL067W, strain YNK1, hits give low values", "result": 0.905}, {"measurement": "normalized growth", "setting": "locus YKL101W, strain HSL1, hits give low values", "result": 0.931}, {"measurement": "normalized growth", "setting": "locus YKL193C, strain SDS22, hits give low values", "result": 0.944}, {"measurement": "normalized growth", "setting": "locus YKL203C, strain TOR2, hits give low values", "result": 0.887}, {"measurement": "normalized growth", "setting": "locus YLR113W, strain HOG1, hits give low values", "result": "0.821 (active)"}, {"measurement": "normalized growth", "setting": "locus YLR133W, strain CKI1, hits give low values", "result": 0.936}, {"measurement": "normalized growth", "setting": "locus YLR403W, strain SFP1, hits give low values", "result": 0.852}, {"measurement": "normalized growth", "setting": "locus YML070W, strain DAK1, hits give low values", "result": 0.895}, {"measurement": "normalized growth", "setting": "locus YMR001C, strain CDC5, hits give low values", "result": 0.956}, {"measurement": "normalized growth", "setting": "locus YMR205C, strain PFK2 (second series), hits give low values", "result": 0.911}, {"measurement": "normalized growth", "setting": "locus YMR277W, strain FCP1, hits give low values", "result": 0.94}, {"measurement": "normalized growth", "setting": "locus YNL006W, strain LST8, hits give low values", "result": 0.946}, {"measurement": "normalized growth", "setting": "locus YNL020C, strain ARK1, hits give low values", "result": 0.925}, {"measurement": "normalized growth", "setting": "locus YNL161W, strain CBK1, hits give low values", "result": 0.972}, {"measurement": "normalized growth", "setting": "locus YNL183C, strain NPR1, hits give low values", "result": 0.869}, {"measurement": "normalized growth", "setting": "locus YNL207W, strain RIO2, hits give low values", "result": 0.96}, {"measurement": "normalized growth", "setting": "locus YNL222W, strain SSU72, hits give low values", "result": 0.972}, {"measurement": "normalized growth", "setting": "locus YNL307C, strain MCK1 (second series), hits give low values", "result": 0.939}, {"measurement": "normalized growth", "setting": "locus YOL078W, strain AVO1, hits give low values", "result": 0.93}, {"measurement": "normalized growth", "setting": "locus YOL136C, strain PFK27, hits give low values", "result": 0.89}, {"measurement": "normalized growth", "setting": "locus YOR061W, strain CKA2, hits give low values", "result": 0.88}, {"measurement": "normalized growth", "setting": "locus YOR119C, strain RIO1, hits give low values", "result": 0.883}, {"measurement": "normalized growth", "setting": "locus YOR231W, strain MKK1, hits give low values", "result": 0.849}, {"measurement": "normalized growth", "setting": "locus YOR329C, strain SCD5, hits give low values", "result": 0.984}, {"measurement": "normalized growth", "setting": "locus YPL031C, strain PHO85, hits give low values", "result": 0.842}, {"measurement": "normalized growth", "setting": "locus YPL153C, strain RAD53, hits give low values", "result": 0.846}, {"measurement": "normalized growth", "setting": "locus YPL204W, strain HRR25, hits give low values", "result": 0.845}, {"measurement": "normalized growth", "setting": "locus YPL209C, strain IPL1, hits give low values", "result": 0.984}, {"measurement": "normalized growth", "setting": "locus YPL256C, strain CLN2, hits give low values", "result": 0.991}, {"measurement": "normalized growth", "setting": "locus YPR025C, strain CCL1, hits give low values", "result": 0.98}, {"measurement": "normalized growth", "setting": "locus YPR106W, strain ISR1, hits give low values", "result": 0.966}, {"measurement": "normalized growth", "setting": "locus YPR111W, strain DBF20, hits give low values", "result": 0.96}, {"measurement": "normalized growth", "setting": "strain NNK1, hits give low values", "result": 0.976}, {"measurement": "normalized growth", "setting": "strain TSCII, hits give low values", "result": 0.932}]}
